Rows were chosen to be rich in hits. Some 9.2% of all compounds tested hit in one or more screens of this group.
Lamin A splicing: modulators of lamin A splicing; HeLa LMNA splicing GFP/RFP minigene ratio, 48 h; 0.01% of 200,000 active; Potency, µM (doses to about 46.1 µM), usual class: inhibitors; AID 1487; active = well fitted inhibition curve with a large enough effect in the signal ratio, with a control signal flat, not every such curve was filed as active; inconclusive = small, poorly fitted or top-dose-only effect, or effect the other way, or a change in a side signal; the % refers to the signal ratio
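S3 HeLa cells stably expressing lamin A-EGFP splicing minigene plus DsRed2, 600 cells/well, 48 h compound exposure at 37C. Laser-scanning cytometry; analysed as GFP (500-530 nm)/RFP (575-640 nm) total intensity ratio; 0.5% DMSO vehicle.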
HTT aggregate: inhibitors of mutant huntingtin aggregate formation in PC12 cells; Potency, µM (doses to about 46.1 µM), most hits filed as inhibitors; PC12 HttQ103-GFP aggregates, Acumen cytometry, 40 h; 1.1% of 220,000 active; active = well fitted curve in the direction sought with a large enough effect; inconclusive = small, poorly fitted or top-dose-only effect, or another doubt; inactive = no such curve, though single readings can be large; an effect the other way counts as inactive or inconclusive; note: nearly all actives have a fitted effect of over 60% in size
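Quantitative HTS on tebufenozide-induced (100 nM) PC12 cells stably expressing polyQ103 Huntingtin exon 1–GFP. Reduction of bright GFP aggregates, detected by laser scanning cytometry after lysis, identified actives across the titration.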
HTT cytoprotect: cytoprotection in Huntington HTT-Q103 PC12 cell model; AID 1471; Potency, µM (titrated, usually from 56.4 µM), most hits filed as activators; 0.14% of 230,000 active; PC12 HTT-Q103 induced, cytoprotection, ATP luminescence, 40 h; active = well fitted curve in the direction sought with a large enough effect; inconclusive = small, poorly fitted or top-dose-only effect, or another doubt; inactive = no such curve, though single readings can be large; an effect the other way counts as inactive or inconclusive; note: nearly all actives have a fitted effect of over 45% in size
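Cells were plated at 1500 per well in phenol red-free DMEM with 5% equine and 5% calf serum. Tebufenozide (100 nM final) and compounds were added, then ATPlite reagent, and luminescence was read.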
ALDH1A1 block: blocks purified human ALDH1A1 activity; P00352; Purified ALDH1A1, NADH fluorescence, propionaldehyde substrate; Potency, µM (titrated, usually from 75.3 µM), actives largely listed as inhibitors; 7.3% of 220,000 active; AID 1030
KDM4E inh: inhibitors of human JMJD2E histone demethylase | 1.6% of 230,000 active | JMJD2E catalytic domain, FDH-coupled NADH fluorescence (FDH is formaldehyde dehydrogenase) | AID 2147 | B2RXH2 | Potency, µM (titrated, usually from 57.1 µM), hits mostly inhibitors; note: nearly all actives have a fitted effect of over 50% in size
Target sequence (B2RXH2 1-337 limits assumed): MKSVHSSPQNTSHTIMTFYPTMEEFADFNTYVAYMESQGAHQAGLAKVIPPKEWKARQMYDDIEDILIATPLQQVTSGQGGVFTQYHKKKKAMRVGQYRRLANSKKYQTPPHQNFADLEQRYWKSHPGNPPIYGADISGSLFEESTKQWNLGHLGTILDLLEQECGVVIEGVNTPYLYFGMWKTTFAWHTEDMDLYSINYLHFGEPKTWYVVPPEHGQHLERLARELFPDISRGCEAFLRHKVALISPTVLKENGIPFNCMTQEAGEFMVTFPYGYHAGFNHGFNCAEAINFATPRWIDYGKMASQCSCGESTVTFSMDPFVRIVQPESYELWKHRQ
HPGD inh: HPGD (human) dehydrogenase inhibition; AID 894; Potency, µM, hits mostly inhibitors; 4.3% of 150,000 active; P15428; purified HPGD, NADH fluorescence kinetic, PGE2 substrate
Target sequence (P15428 whole entry, looked up): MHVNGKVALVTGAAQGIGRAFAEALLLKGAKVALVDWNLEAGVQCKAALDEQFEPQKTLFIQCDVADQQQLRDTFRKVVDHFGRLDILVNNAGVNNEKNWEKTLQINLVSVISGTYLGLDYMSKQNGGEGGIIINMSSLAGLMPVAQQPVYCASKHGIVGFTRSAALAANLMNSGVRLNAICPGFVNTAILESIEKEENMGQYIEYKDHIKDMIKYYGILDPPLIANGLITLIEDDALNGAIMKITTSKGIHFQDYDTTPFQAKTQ
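20 nM HPGD preincubated 15 min at room temperature with compound in 50 mM Tris-HCl pH 8, 0.01% Tween 20. Started with 1 mM NAD+ and 30 uM prostaglandin E2; NADH fluorescence (360/450 nm) read 5 times over 30-s intervals, last minus first.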
Numbers stand for hits; - = inactive; ? = inconclusive; . = no result shown; [ ] = another dose, or the depositor's remark. Unless noted, calls come from the whole dose curve; as a rule, active = well fitted inhibition curve with a large enough effect (not every such curve was filed as active); inconclusive = small, poorly fitted or top-dose-only effect, or another doubt; inactive = no such curve, though single readings can be large or run the other way.

SMILES | Lamin A splicing | HTT aggregate | HTT cytoprotect | ALDH1A1 block | KDM4E inh | HPGD inh
CCOC(=O)COc1c(Br)cc(/C=C2\SC(=O)N(CC(=O)N3CCCC3)C2=O)cc1OC | - | - | -[10 µM] | 22µM | - | -
COc1ccc(CNC2CCCC2)c(OC)c1OC | - | - | - | - | - | -
COc1ccc(C(=O)C2C3C4COC(O4)C(=O)C3C3C=Cc4ccccc4N32)c(OC)c1 (centres undefined) | . | . | -[1.9 µM] | ? | ? | -
c1ccc(-c2noc(CSc3nnnn3-c3ccccc3)n2)cc1 | - | - | - | 11.2µM | - | -
CCN[C@@H]1C[C@H](N)[C@H](O[C@H]2OC(CN)=CC[C@H]2N)[C@@H](O)[C@H]1O[C@H]1OC[C@@](C)(O)[C@@H](NC)[C@@H]1O | - | - | - | - | - | -
Cc1cc(C)nc(SCc2cc(=O)c(OC(=O)c3ccc(Cl)c([N+](=O)[O-])c3)co2)n1 | - | - | -[10 µM] | - | - | 11µM
CC(C)CC(=O)NS(=O)(=O)c1ccc(N)cc1 | - | - | -[10 µM] | 10µM | - | -
O=C(c1nsc(Cl)c1Cl)N1CCCCC1 | ? | - | -[10 µM] | - | - | 2.5µM
S=c1[nH]nc(-c2ccccn2)n1/N=C/c1c(Cl)cccc1Cl | . | -[9.22 µM] | -[10 µM] | 18µM | - | .
CCOC(=O)c1[nH]ncc1CN1CCCC(C(=O)c2cccc3ccccc23)C1 (centres undefined) | ? | -[9.22 µM] | -[10 µM] | - | - | .
CCOC(=O)C1CCN(C(c2ccc(C)cc2)c2sc3nc(-c4ccco4)nn3c2O)CC1 (centres undefined) | - | . | . | . | . | .
COc1cc(CSc2ncc(CO)n2Cc2ccc(C)cc2)cc(OC)c1 | - | . | . | . | . | .
O=C1N=C(N2CCOCC2)SC1=C1CCCCC1 | ? | - | - | 2µM | - | -
COc1ccc(CCNC2=C(Cl)C(=O)N(CCc3ccccc3)C2=O)cc1OC | - | - | - | ? | - | -
Cc1ccccc1-c1ccc2ncnc(N3CCOCC3)c2c1 | ? | . | - | 22.4µM | . | .
CCCCNC(=O)c1ccc2c(c1)ncn2C1CCCCC1 | - | - | -[10 µM] | - | - | 22µM
CC(C)c1ccc(Oc2cccc(C(=O)/C(C#N)=C/N(C)C)c2)cc1 | - | - | - | - | - | 16µM
Cc1ccc(S(=O)(=O)CCN2CCN(c3ccccn3)CC2)cc1 | . | -[9.22 µM] | -[10 µM] | 12.6µM | - | .
C[C@@]1(C(NS(=O)(=O)c2cccc3cccnc23)c2ccc(-c3ccccc3)cc2)C[C@H]1C1CCCCC1 (some centres undefined) | . | . | - | - | - | -
Cc1cc(/C=C2/NC(=O)NC2=O)c(C)n1-c1ccc(N2CCOCC2)cc1 | - | - | . | ? | ? | .
COc1ccc(-c2cccc(C3CC=CC4C3C(=O)N(Cc3ccccc3)C4c3ccc(C(F)(F)F)cc3)c2)cc1 (centres undefined) | . | 1µM | -[10 µM] | . | - | .
CCOc1ccc(N=Nc2c(=O)[nH]n3c(C)cc(C)nc23)cc1 | - | - | -[10 µM] | - | - | -
CN(C)/N=C/c1c(O)ccc2ccccc12 | - | - | - | - | - | 31.6µM
c1nc(NC2CC2)c2cc(-c3ccoc3)ccc2n1 | - | . | - | ? | . | .
CC(C)(C)OC(=O)N1CCC(c2c(C(=O)N3CCN(Cc4ccccc4)CC3)cnn2-c2cccc(Cl)c2)CC1 | - | . | . | . | . | .
SMILES | Lamin A splicing | HTT aggregate | HTT cytoprotect | ALDH1A1 block | KDM4E inh | HPGD inh
Cc1sc(NC(=O)CSc2nnc(C(C)C)n2C)c(C#N)c1C | ? | - | -[10 µM] | - | - | -
CC(C)NC(=O)N1CCCC2(CCN(C(=O)c3ccncc3)CC2)C1 | . | . | - | - | . | -
N#CCCn1c(=O)cnc2cnc(N3CCNCC3)nc21 | . | . | - | ? | . | ?
O=C(Cn1nnc(-c2ccccc2)n1)NNC(=O)c1ccco1 | - | -[9.22 µM] | -[10 µM] | - | - | .
OC(c1cccc(OCc2ccccc2)c1)c1nnc(-c2ccccc2)o1 (centres undefined) | ? | ? | -[10 µM] | - | - | ?
O=c1cc(-c2ccccc2)oc2cc(O)c(O)cc12 | . | . | - | - | 28µM | 18µM
CCCc1ccc(S(=O)(=O)NCCc2ccncc2)cc1 | ? | ? | - | ? | - | -
O=C(CSC1=NCCS1)NC1CCCC1 | -[0.0737 µM] | - | - | - | - | 25.1µM
Cn1c(=O)c([N+](=O)[O-])c(NCC(O)c2ccccc2)c2ccccc21 (centres undefined) | - | - | . | ? | - | 25µM
CN(C)S(=O)(=O)c1cccc(NC(=O)c2cc3ccccc3o2)c1 | ? | - | - | ? | - | -
C=C(C)C1CC=C(C)/C(=N/NC(=S)Nc2ccccc2)C1 (centres undefined) | ? | - | . | 35µM | - | -
Cc1ccc(C2=Nc3ccccc3N(CC(=O)NCc3ccccc3Cl)C(=O)C2)cc1C | - | . | . | . | . | .
COc1cc(C(Nc2ccc(S(=O)(=O)N3CCC(C)CC3)cc2)C(=O)NCC2CCCO2)cc(OC)c1OC (centres undefined) | - | - | . | 3.5µM | - | -
N=c1ccn2c(n1)O[C@H]1[C@@H](OP(=O)(O)O)[C@H](CO)O[C@H]12 | . | . | -[10 µM] | -[13.5 µM] | . | -
CS(=O)(=O)N1CCN(c2ccccc2NC(=O)CSc2nnc(-c3ccco3)o2)CC1 | - | - | . | 12.6µM | - | -
N#CC1=C2SCN(c3ccc(F)cc3)CN2C(=O)CC1c1cccc(F)c1 (centres undefined) | - | - | - | 1.89µM | 22.4µM | 5.62µM
O=C1CCCN1CCC1CCN(C2CC(=O)N(c3ccc(F)cc3)C2=O)CC1 (centres undefined) | - | - | - | 12.6µM | - | -
Cc1noc(C)c1C(=O)N1CCC2(CCCN(Cc3ccc(C#N)cc3)C2)CC1 | . | . | - | - | . | -
Cc1ccc(/C=C/C(=O)O)cc1S(=O)(=O)NCc1ccco1 | . | -[9.22 µM] | -[10 µM] | ? | - | .
CO/N=C/NC(=O)N1OC[C@@H]2COc3ccc4ccccc4c3[C@@H]21 | - | - | - | - | - | -
CCOC(=O)c1sc(=S)n(C)c1NC(=O)c1ccc(F)cc1 | - | - | -[10 µM] | 2.51µM | - | 7.94µM
COc1ccc(Cl)cc1NS(=O)(=O)c1ccc(S(=O)(=O)N2CCCC2)cc1 | ? | - | -[10 µM] | 28µM | - | -
Cc1nc2ccccc2n1/N=C/c1ccc([N+](=O)[O-])s1 | ? | 5.01µM | -[10 µM] | ? | - | -
Cc1ccc(CCNC(=O)CN(C)S(=O)(=O)c2ccc3c(c2)c(=O)n(C)c(=O)n3C)cc1 | - | - | - | 13µM | - | -
CCOc1ccc2nc(SCC(=O)Nc3ccc4c(c3)OCO4)sc2c1 | ? | - | . | - | - | -
COC(=O)C1=C2N(Cc3ccccc3)C(C)=C(C(=O)OC)C(c3ccccc3)N2C(=O)[C@](O)(C(=O)OC)C1 (some centres undefined) | . | . | -[10 µM] | -[13.5 µM] | . | .
CN(C)CCNC(=O)c1ccc(-c2nn(C)c(=O)c3ccccc23)cc1 | - | -[9.22 µM] | - | - | - | 20µM
CC(C)(C)C(=O)Nc1ccc(-c2csnn2)cc1 | ? | -[9.22 µM] | -[10 µM] | - | - | .
COC(=O)c1c(NC(=O)c2ccccc2)sc(C(=O)c2ccccc2)c1C | ? | ? | - | 14.1µM | - | -
O=C(Nc1cc(Cl)ccn1)C1(c2ccccc2)CC1(Cl)Cl (centres undefined) | . | -[9.22 µM] | -[10 µM] | - | - | .
